Experimental data taken from PubChem BioAssay (EPA / NIEHS).
Active and inactive are the calls of the source. Rule for the calls: active = hit-call score of the fitted dose curve at least 0.9, where 1 is the maximum; inactive = score below 0.9.

read-out: Tumor necrosis factor (Homo sapiens) (UniProt P01375); assay: BSK_BT_xTNFa: BioMAP Diversity Plus: BT Assay for Tumor necrosis factor alpha (TNF-alpha) Biomarker Activity (AID 2284230); details: primary human B cells with PBMC
Description: BSK_BT is a cell-based, multiplexed-readout assay that uses B cell and peripheral blood mononuclear cells, a human vascular primary cell co-culture, with measurements taken at 24 hours after chemical dosing in a microplate: 96-well plate.BSK_BT_xTNFa is an assay component of the BSK_BT assay. It measures secreted TNF-alpha related to regulation of gene expression using LumineX xMAP technology.Data from the assay component BSK_BT_xTNFa was analyzed at the endpoint, BSK_BT_xTNFa, in the positive analysis fitting direction relative to DMSO as the negative control and baseline of activity. Using a type of cytokine quantitation reporter, gain or loss-of-signal activity can be used to understand protein changes. To generalize the intended target to other relatable targets, this assay endpoint is annotated to the 'cytokine' intended target family, where the subfamily is 'inflammatory factor'.
The levels of cell surface (or secreted, indicated by the prefix "s") biomarker endpoints were measured by ELISA. Overt cytotoxicity to cells in confluent adherent cultures (all systems other than the BT system) was assessed by measuring total protein levels using sulforhodamine B (SRB) staining in parallel cultures at the time of biomarker measurements, indicated as SRB endpoints. For proliferation assays for adherent cell types, individual cell types are cultured at sub-confluence and relative cell numbers quantified by SRB staining at time points optimized for each system (48 h: 3C and CASM3C systems; 72 h: BT and HDF3CGF systems; 96 h: SAg system). SRB was performed by staining cells with 0.1% SRB after fixation with 10% TCA and reading wells at 560 nm.Viability and proliferation of PBMC (T cells) was quantified by Alamar Blue reduction for the SAg and BT systems. For PBMC viability (referred to as PBMC Cytotoxicity within the assay endpoint names), cells were plated (75,000/well in a 96-well plate) and then chemical samples added for 1 h before addition of activators, SEB and TSST-1 (20 ng/mL final concentration each). Cells were incubated for 90 h. Then, Alamar Blue (20 uL/well) (Invitrogen, Cat DAL1100) was added for 6 h, and the plates were read with a fluorescence microplate reader at 546/580 nm (excitation/emission). For PBMC proliferation, cells were plated and activated as above but incubated for only 16 h prior to addition of Alamar Blue. Plates were read after 6 h.

Sequence of Tumor necrosis factor (Homo sapiens) (P01375 whole entry, looked up): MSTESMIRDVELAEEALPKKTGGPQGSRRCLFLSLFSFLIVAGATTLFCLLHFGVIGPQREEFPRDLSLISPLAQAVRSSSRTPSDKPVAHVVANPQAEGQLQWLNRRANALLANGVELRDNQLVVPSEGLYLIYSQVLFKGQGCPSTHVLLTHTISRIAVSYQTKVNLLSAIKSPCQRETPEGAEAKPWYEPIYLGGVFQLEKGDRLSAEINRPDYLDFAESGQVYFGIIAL

Row | SMILES | outcome | AC50
1 | CCn1c2ccccc2c2cc(N)ccc21 | inactive | –
2 | Cc1ccc2n[nH]nc2c1 | inactive | –
3 | C=C(C)C(=O)O[C@H]1C[C@@H]2CC[C@@]1(C)C2(C)C | inactive | –
4 | O=C(O)C[C@H](O)C[C@H](O)/C=C/c1c(C2CC2)nc2ccccc2c1-c1ccc(F)cc1 | – | 3 µM (active)
5 | O=C=NC1CCC(CC2CCC(N=C=O)CC2)CC1 (stereo not drawn) | inactive | –
6 | c1ccc2sc(SN(C3CCCCC3)C3CCCCC3)nc2c1 | inactive | –
7 | CC1COc2ccccc2N1C(=O)C(Cl)Cl (stereo not drawn) | inactive | –
8 | BrC1CCC(Br)C(Br)CCC(Br)C(Br)CCC1Br (stereo not drawn) | – | 28.2 µM (active)
9 | CC(=O)O[C@]1(C(C)=O)CC[C@H]2[C@@H]3C[C@H](C)C4=CC(=O)CC[C@]4(C)[C@H]3CC[C@@]21C | inactive | –
10 | Cc1ccc(O)c(C(C)(C)C)c1 | inactive | –
11 | CC(C)c1ccc(C(C)C)cc1 | inactive | –
12 | CC(=O)/C=C/C1=C(C)CCCC1(C)C | inactive | –
13 | CC1CCC(C(C)CS)CC1S (stereo not drawn) | inactive | –
14 | CCCCCCCCCC=O | inactive | –
15 | CC(C)Oc1ccccc1O | inactive | –
16 | CCc1c(C)cc(N)c(CC)c1N | inactive | –
17 | CN(CCOc1ccc(CC2SC(=O)NC2=O)cc1)c1ccccn1 (stereo not drawn) | inactive | –
18 | Cc1ccc(Nc2ccc(O)c3c2C(=O)c2ccccc2C3=O)cc1 | inactive | –
19 | c1ccc2c(c1)c1cccc3ccc4cccc2c4c31 | inactive | –

Row | SMILES | outcome | AC50
20 | O=C(O)c1cn(C2CC2)c2cc(N3CCNCC3)c(F)cc2c1=O | inactive | –
21 | O=C1CCCCCCCCCCCCCCO1 | – | 35.8 µM (active)
22 | C#C[C@]1(O)CC[C@H]2[C@@H]3CCC4=Cc5oncc5C[C@]4(C)[C@H]3CC[C@@]21C | – | 33.7 µM (active)
23 | O=[N+]([O-])c1cc(C(F)(F)F)ccc1Cl | inactive | –
24 | O=C(O)c1cn(-c2ccc(F)cc2)c2cc(N3CCNCC3)c(F)cc2c1=O | inactive | –
25 | C=C[Si](OCC)(OCC)OCC | inactive | –
26 | Nc1cc([N+](=O)[O-])ccc1Cl | inactive | –
27 | COC(=O)c1ccc(C)cc1 | inactive | –
28 | CC(C)(COC(=O)c1ccccc1)COC(=O)c1ccccc1 | inactive | –
29 | CCCCC/C=C/C=C/C=O | – | 35.7 µM (active)
30 | CC(=O)Nc1ccccc1O | inactive | –
31 | N#Cc1ccc(CC(=NNC(=O)Nc2ccc(OC(F)(F)F)cc2)c2cccc(C(F)(F)F)c2)cc1 | inactive | –
32 | O=C1OC2(c3cc(Br)c(O)c(Br)c3Oc3c2cc(Br)c(O)c3Br)c2c(Cl)c(Cl)c(Cl)c(Cl)c21 | – | 13.2 µM (active)
33 | CCCCC(CC)COC(=O)/C=C\C(=O)OCC(CC)CCCC (stereo not drawn) | inactive | –
34 | O=P(c1ccccc1)(c1ccccc1)c1ccccc1 | inactive | –
35 | CCCCCCCCCCCCCCCCCC(=O)OCC(CC)CCCC (stereo not drawn) | inactive | –
36 | CNC[C@H](O)c1cccc(O)c1 | inactive | –
37 | CCCCC(CC)COCCC#N (stereo not drawn) | inactive | –
38 | CCCCCCCCC=O | inactive | –
